Assay outcomes from PubChem.
Hits are enriched below; roughly 3.1% of the tested compounds scored in any of these assays.
YjeE inh – displaces an ADP probe from E. coli YjeE (TsaE); 71,000 tested, 0.05% active; Potency, µM; purified YjeE enzyme, qHTS inhibition assay; P0AF67
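Purified YjeE (10 uM) with BODIPY Texas Red-labeled ADP probe (2 uM); compounds pin-transferred, 15 min at room temperature. Binding inhibition read as decreased fluorescence polarization; ADP titration as control.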
BRCT PPI red – BRCT-phosphoprotein interaction inhibition (red fluorophore); 75,000 tested, 0.03% active; P38398; BRCT-phosphopeptide binding, red fluorescence polarization; Potency, µM (doses to about 76.9 µM), for inactives: at the top dose activity change, negative = inhibition, usual class: inhibitors; also: % is scaled to controls: 0 for no effect and ±100 for the full control effect
Target sequence (P38398 whole entry, looked up): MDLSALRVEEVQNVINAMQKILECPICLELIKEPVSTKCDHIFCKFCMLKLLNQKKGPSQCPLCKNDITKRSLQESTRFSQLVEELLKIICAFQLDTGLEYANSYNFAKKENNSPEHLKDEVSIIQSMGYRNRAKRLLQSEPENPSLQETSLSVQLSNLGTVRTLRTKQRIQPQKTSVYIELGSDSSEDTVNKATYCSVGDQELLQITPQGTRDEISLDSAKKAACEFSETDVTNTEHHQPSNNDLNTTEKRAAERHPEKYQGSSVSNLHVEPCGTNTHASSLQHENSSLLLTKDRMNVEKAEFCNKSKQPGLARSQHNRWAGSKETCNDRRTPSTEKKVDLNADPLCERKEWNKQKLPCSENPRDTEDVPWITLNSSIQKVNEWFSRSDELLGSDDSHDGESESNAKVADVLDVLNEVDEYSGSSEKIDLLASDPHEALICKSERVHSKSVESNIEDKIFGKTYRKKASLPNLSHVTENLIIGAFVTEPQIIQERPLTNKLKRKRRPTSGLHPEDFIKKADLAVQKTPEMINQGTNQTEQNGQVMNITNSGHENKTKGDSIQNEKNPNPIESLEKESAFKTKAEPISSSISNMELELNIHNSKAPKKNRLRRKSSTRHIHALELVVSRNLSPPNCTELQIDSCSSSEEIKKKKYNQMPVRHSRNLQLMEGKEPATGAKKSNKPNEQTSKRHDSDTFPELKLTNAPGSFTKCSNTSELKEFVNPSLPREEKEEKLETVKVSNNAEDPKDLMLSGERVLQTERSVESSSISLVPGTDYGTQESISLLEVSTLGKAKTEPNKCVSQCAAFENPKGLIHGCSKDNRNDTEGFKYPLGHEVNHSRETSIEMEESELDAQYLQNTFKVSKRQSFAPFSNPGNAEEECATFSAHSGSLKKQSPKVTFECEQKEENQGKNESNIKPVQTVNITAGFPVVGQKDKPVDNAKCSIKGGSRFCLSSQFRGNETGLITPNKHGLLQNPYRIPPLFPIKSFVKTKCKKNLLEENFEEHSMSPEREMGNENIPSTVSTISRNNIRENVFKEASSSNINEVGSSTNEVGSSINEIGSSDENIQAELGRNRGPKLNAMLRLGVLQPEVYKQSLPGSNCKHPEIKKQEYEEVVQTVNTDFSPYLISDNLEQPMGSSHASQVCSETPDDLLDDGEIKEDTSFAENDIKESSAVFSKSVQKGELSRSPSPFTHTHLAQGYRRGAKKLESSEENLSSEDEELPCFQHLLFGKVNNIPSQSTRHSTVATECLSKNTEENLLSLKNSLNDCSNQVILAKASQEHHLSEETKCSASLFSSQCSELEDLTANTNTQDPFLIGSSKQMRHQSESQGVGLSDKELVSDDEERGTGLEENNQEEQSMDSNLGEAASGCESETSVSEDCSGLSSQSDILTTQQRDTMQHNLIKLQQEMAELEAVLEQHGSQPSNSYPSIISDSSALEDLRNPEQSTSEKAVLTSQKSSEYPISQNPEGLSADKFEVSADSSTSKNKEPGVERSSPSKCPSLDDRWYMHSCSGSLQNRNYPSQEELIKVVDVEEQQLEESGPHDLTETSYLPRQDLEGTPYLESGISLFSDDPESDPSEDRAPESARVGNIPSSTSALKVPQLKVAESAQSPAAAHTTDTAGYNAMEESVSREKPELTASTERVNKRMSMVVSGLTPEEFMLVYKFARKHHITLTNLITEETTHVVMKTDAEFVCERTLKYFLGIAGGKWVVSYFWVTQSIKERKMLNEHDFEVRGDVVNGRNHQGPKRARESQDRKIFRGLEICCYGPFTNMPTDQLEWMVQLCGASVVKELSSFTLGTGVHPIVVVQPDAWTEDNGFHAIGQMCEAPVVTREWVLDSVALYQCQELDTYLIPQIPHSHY
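Rhodamine-labelled pBACH1 10-mer (100 nM) bound to BRCT domain (100 nM) at pH 7.3; compounds incubated 12 min room temperature, polarization read. Free peptide defines full inhibition; unlabelled decapeptide titrated as control.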
DNA Pol III inh – blocks replication by bacterial DNA polymerase III holoenzyme; Potency, µM (top dose mostly 57.1 µM), for inactives: at the top dose activity change, negative = inhibition; reconstituted DNA polymerase III holoenzyme replication, biochemical; 71,000 tested, 0.25% active; also: potency is read from the fitted curve at half-maximal effect; % is scaled to controls: 0 for no effect and ±100 for the full control effect
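Reconstituted *E. coli* holoenzyme (0.35 nM Pol III, 1 nM beta, 154 nM SSB, 2 nM primase) was preincubated with compound for 15 min at RT. Synthesis on 1.4 nM ssM13Gori ran 35 min, then was stopped with PicoGreen/EDTA and read as dsDNA fluorescence.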
Tau fil binding – binds recombinant human tau filaments; 71,000 tested, 2% active; Potency, µM (highest dose often 57.1 µM), for the others: top-dose activity change, negative = inhibition; recombinant tau filaments, thioflavin S fluorescence, 15 h; filaments grown with octadecylsulfate alongside compound;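 also: potency is read from the fitted curve at half-maximal effect; % is scaled to controls: 0 for no effect and ±100 for the full control effect; actives lower thioflavin S fluorescence by blocking filaments or displacing dye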
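ThS-based fibril read: tau 1 uM final, inducer ODS 30 uM final, 37 C for 15 h, ex 450/em 510 nm.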
BRCT inh green – inhibitors of human BRCA1 BRCT-phosphoprotein interaction (green fluorophore); 75,000 tested, 0.05% active; BRCA1 BRCT-phosphopeptide binding, green fluorescence polarization; P38398; Potency, µM (highest dose often 76.9 µM), for the others: top-dose activity change, negative = inhibition, hits mostly inhibitors;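 also: potency is read from the fitted curve at half-maximal effect; plate controls were peptide without protein for full effect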
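Compounds were incubated for 12 min at room temperature with a complex of 100 nM fluorescein-tagged pBACH1 decapeptide and 250 nM His-tagged BRCT protein. Buffer was phosphate pH 7.3 with EDTA, DTT and Tween 20. Disruption of binding lowers the polarization signal.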
ALOX15 inhib – 15-hLO (ALOX15) enzyme inhibition | Potency, µM (titrated, usually from 57.1 µM), for inactives: top-dose activity change, negative = inhibition, hits mostly inhibitors | purified 15hLO-1, xylenol orange hydroperoxide absorbance | 74,000 tested, 1.4% active | P16050 | AID 887; also: potency is read from the fitted curve at half-maximal effect; % is scaled to controls: 0 for no effect and ±100 for the full control effect; nearly all actives have a fitted effect of over 55% in size
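Readout: Fe(III)-xylenol orange absorbance, 573-to-405 nm ratio as reaction progress. Enzyme 40 nM purified human 15hLO-1, substrate 50 uM arachidonic acid, 6 min RT after 15 min compound preincubation; Hepes pH 7.5 buffer with Triton X-100.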
* = called active by the depositor; [ ] = remark or other dose. Calls follow the shape of the dose curve; as a rule, active = well fitted curve in the direction sought with a large enough effect; inconclusive = small, poorly fitted or top-dose-only effect, or another doubt; inactive = no such curve, though single readings can be large; an effect the other way counts as inactive or inconclusive.

CC(=O)Oc1ccc(/C=C\C(=O)C[C@@H]2O[C@@H](Oc3cc(OC(C)=O)c4c(c3)O[C@@H](c3ccc(OC(C)=O)cc3)CC4=O)[C@H](OC(C)=O)[C@H](OC(C)=O)[C@@H]2OC(C)=O)cc1 was read as YjeE inh inactive, DNA Pol III inh -4% and Tau fil binding inconclusive.
For CO[C@@H]1COC(=O)C/C=C\[C@@H](C)[C@@H]2C=C[C@H](O)[C@@H](COC(=O)CCC[C@H]1C)O2 the results were BRCT PPI red 1%[15.4 µM], BRCT inh green -1%[15.4 µM] and ALOX15 inhib 9%[11.4 µM].
For CN(C)CCOC(=O)[C@@H](c1ccccc1)C1(O)CCCC1 the results were YjeE inh inactive, BRCT PPI red 0%[34.4 µM], DNA Pol III inh -10%[25.6 µM], Tau fil binding 4%[25.6 µM], BRCT inh green -1%[34.4 µM] and ALOX15 inhib 13%[25.6 µM].
Cc1ccc(NC(=O)NC2=N/C(=C(/C#N)C(=O)N3CCCC3)c3ccccc32)cc1 was read as YjeE inh inactive, BRCT PPI red -2%, DNA Pol III inh 0%, Tau fil binding 5µM*, BRCT inh green -1% and ALOX15 inhib 3%.
Screening Oc1cc2c(cc1O)C1c3ccc(O)c(O)c3OCC1(O)C2 (stereo not drawn) returned BRCT PPI red 2%, BRCT inh green 1%[3.08 µM] and ALOX15 inhib 5µM*.
O=C(Nc1ccc(N2CCN(C(=O)c3ccc(Cl)cc3)CC2)cc1)c1cccnc1 was read as YjeE inh inactive, BRCT PPI red 0%, DNA Pol III inh -6%, Tau fil binding 10µM*, BRCT inh green -2% and ALOX15 inhib -2%.
CCOC(=O)c1cc(-c2ccc3c(c2)OCCO3)nc2c1c(C)nn2CCC#N was read as YjeE inh inactive, BRCT PPI red -1%, DNA Pol III inh 6%, Tau fil binding -7%, BRCT inh green -2% and ALOX15 inhib -10%.
`CC1(C)CC(=O)C2=C(C1)NC(SCC(=O)Nc1ccccc1)=C(C#N)C2c1ccco1` (stereo not drawn) gave YjeE inh inactive, BRCT PPI red 0%, DNA Pol III inh 6%, Tau fil binding 13µM*, BRCT inh green -1% and ALOX15 inhib -10%.
For O=C(NCCN1CCOCC1)NC1(C(F)(F)F)Oc2ccc(Cl)cc2O1 (stereo not drawn) the results were YjeE inh inactive, BRCT PPI red 1%, DNA Pol III inh 3%, Tau fil binding 0%, BRCT inh green -3% and ALOX15 inhib 3.2µM*.
`NC(N)=NCCC[C@H](NC(=O)CC1(CC(=O)N2CCN(C3c4ccccc4NC(=O)c4ccccc43)CC2)CCCC1)C(=O)NCCn1c(=O)n(-c2ccccc2)n(-c2ccccc2)c1=O` (stereo partly drawn) gave BRCT PPI red 1%, BRCT inh green 2% and ALOX15 inhib 20µM*.
N#Cc1c(N)nc(SCC(=O)OCc2ccccc2)c(C#N)c1-c1ccco1 was read as YjeE inh inactive, BRCT PPI red 4%, DNA Pol III inh -7%, Tau fil binding 3%, BRCT inh green 5% and ALOX15 inhib 16µM*.
Screening Cc1onc(-c2ccccc2)c1C(=O)Nc1nnc(COc2ccc(Cl)cc2)s1 returned YjeE inh inactive, BRCT PPI red 1%, DNA Pol III inh 0%, Tau fil binding 3%, BRCT inh green 0% and ALOX15 inhib 7.9µM*.
For COc1ccc(NC2=NC3(CCCCC3)N=C(N)N2)cc1 the results were YjeE inh inactive, BRCT PPI red 0%, DNA Pol III inh -11%, Tau fil binding 15%, BRCT inh green -1% and ALOX15 inhib 25µM*.
`c1csc(-c2nn3c(C4COc5ccccc5O4)nnc3s2)c1` (stereo not drawn) gave YjeE inh inactive, BRCT PPI red -1%, DNA Pol III inh -3%, Tau fil binding 2%, BRCT inh green 4% and ALOX15 inhib inconclusive.
Screening CCCOc1ccc(C2c3c(oc4cc(C)c(C)cc4c3=O)C(=O)N2CCCN(C)C)cc1 (stereo not drawn) returned YjeE inh inactive, BRCT PPI red -1%, DNA Pol III inh -1%, Tau fil binding inconclusive, BRCT inh green -3% and ALOX15 inhib -7%.
